Compounds without any hit were thinned out: in the full panel of roughly 79,000, 15% have a hit. Cut-off read from the data, not from the text of the source: active = growth inhibition above about 70%; inactive = the rest.
Assays:
[1] = NCI Yeast Anticancer Drug Screen. Data for the rad50 strain (AID 155);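 note: 0% = growth of vehicle-only cultures of the same strain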; conditions: S. cerevisiae rad50 strain growth inhibition; at 50.0 µM; active compounds read high
How it was run: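 Cells are treated with compound, grown, and their growth is then scored against vehicle-only cultures of the same repair-deficient yeast strain.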

[2] = NCI Yeast Anticancer Drug Screen. Data for the mec2-1 strain (AID 157); conditions: S. cerevisiae mec2-1 strain, at 50.0 µM, active compounds read high
How it was run: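 mec2-1 yeast strain, carrying an alteration in DNA damage repair or cell cycle control, was exposed to compounds; growth inhibition was measured relative to vehicle-treated controls.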

[3] = NCI Yeast Anticancer Drug Screen. Data for the sgs1 mgt1 strain (AID 161);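 note: 0% = growth of cultures given vehicle only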; conditions: S. cerevisiae sgs1 mgt1 strain, at 50.0 µM, active compounds read high
How it was run: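 Growth of a repair-deficient yeast mutant was monitored after compound treatment and expressed as inhibition relative to vehicle-treated cultures.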

[4] = NCI Yeast Anticancer Drug Screen. Data for the cln2 rad14 strain (AID 165);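 note: 0% = growth equal to vehicle treated cultures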; conditions: S. cerevisiae cln2 rad14 strain, at 50.0 µM, active compounds read high
How it was run: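 Yeast carrying cln2 and rad14 alterations (cell cycle control and DNA damage repair) were exposed to compounds. Growth inhibition was measured against vehicle-treated controls.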

[5] = NCI Yeast Anticancer Drug Screen. Data for the bub3 strain (AID 167); conditions: S. cerevisiae bub3 mutant strain, at 50.0 µM, active compounds read high
How it was run: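 Part of a panel of yeast mutants defective in DNA damage repair or cell cycle regulation. Each strain is grown with compound, and inhibition is calculated relative to solvent-treated cultures.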

[6] = NCI Yeast Anticancer Drug Screen. Data for the mlh1 rad18 strain (AID 175); conditions: S. cerevisiae mlh1 rad18 strain growth inhibition; at 50.0 µM; active compounds read high
How it was run: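 Growth inhibition of the yeast strain was measured after compound exposure and expressed relative to vehicle-treated controls. The strain carries defined defects in DNA damage repair.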

Measured: growth inhibition

N=P(c1ccccc1)(c1ccccc1)c1ccccc1.[Cr+6].[N-]=C=S.[N-]=C=S.[N-]=C=S.[N-]=C=S.[NH2-].[NH2-]
inactive: [1] 3.95% | [2] -2.55% | [3] -3.6% | [4] -3.35% | [5] -2.1% | [6] 0%

O=C1C(Br)=CC2(C=C1Br)CCN=c1c(O)c3c(c(O)c12)=NC=N3
inactive: [1] 27.3% | [2] 15.7% | [3] 20.5% | [4] 19.1% | [5] 12.7% | [6] -9.4%

CC(=O)OCC1OC(n2ncc3c(N4CC4)ncnc32)C(OC(C)=O)C1OC(C)=O (stereo not given)
inactive: [1] 7.7% | [2] -12.6% | [3] -21.3% | [4] 6.65% | [5] 1.45% | [6] 4.25%

CN(C)C(=O)Oc1ccc([N+](=O)[O-])cc1OC(=O)N(C)C
inactive: [1] 2.4% | [2] -5.25% | [3] 0.8% | [4] -8.65% | [5] 9.95% | [6] -4.05%

COc1ccc(N=NC(=O)NC(CC(C)C)C(=O)NC(C)C(=O)O)cc1 (stereo not given)
inactive: [1] -11.8% | [2] -26.4% | [3] -8.5% | [4] -19.6% | [5] -31.4% | [6] 5.15%

CCC1(CCC(C)C)C(=O)NC(=NCCCC(N)C(=O)O)NC1=O (stereo not given)
inactive: [1] 11.1% | [2] -0.35% | [3] 7.6% | [4] 30.3% | [5] 3.25% | [6] 13.1%

CCOP(=S)(NCCCOC)OCC
inactive: [1] 0.25% | [2] 5.8% | [3] 12.3% | [4] -32.4% | [5] 22.6% | [6] 2.4%

Cc1ccc(N)cc1
inactive: [1] 2.1% | [2] -2.55% | [3] -7.2% | [4] -1.1% | [5] 9.4% | [6] 1.3%

C/C=C1/CN2C3C[C@H]1C(CO)(C(=O)OC)[C@H]2Cc1c3n(C)c2ccccc12 (stereo not given in full)
inactive: [1] -1.2% | [2] -4.35% | [3] 16.7% | [4] -0.1% | [5] 7% | [6] -8.9%

COc1cc2c(cc1OC)C13CCN4CC5=CCOC6CC(=O)N2C1C6C5CC43O (stereo not given)
inactive: [1] -13.9% | [2] -30.9% | [3] -8.05% | [4] 8.55% | [5] -4.2% | [6] -47.4%

N[C@@H]1CCCC[C@@H]1N.O=P([O-])([O-])CN(CP(=O)([O-])[O-])CP(=O)([O-])[O-].[Pt+2]
inactive: [1] -5.05% | [2] -6.4% | [3] -10.2% | [4] 14.9% | [5] -0.1% | [6] -21.1%

CCOP(=S)(Oc1ccccc1[N+](=O)[O-])c1ccccc1 (stereo not given)
inactive: [1] 6.85% | [2] 7.4% | [3] 12.6% | [4] 25.8% | [5] 18.9% | [6] 10.2%

N#CCCCCN=[N+]=[N-]
inactive: [1] -4% | [2] 27.1% | [3] -12.6% | [4] 3.25% | [5] 20.4% | [6] -8.35%

CCOP(N)(=O)SC (stereo not given)
inactive: [1] -11.1% | [2] 8% | [3] -11.8% | [4] -12.8% | [5] -7.45% | [6] 23.6%

[Cl][Pt]([Cl])[Cl].[NH-]C1CN2CCC1CC2 (stereo not given)
inactive: [1] 19.9% | [2] 19.4% | [3] -13.8% | [4] 22.4% | [5] 2.2% | [6] -7.55%

CC(=O)C1CCC2C3CC=C4CC(OOS(=O)c5ccc(C)cc5)CCC4(C)C3CCC12C (stereo not given)
inactive: [1] 43.2% | [2] 20.1% | [3] 46.2% | [4] -31.4% | [5] 22.4% | [6] 24.1%

CCC1(CCSC#N)C(=O)NC(=O)NC1=O
inactive: [1] -7.55% | [2] -8.6% | [3] 11.2% | [4] -14.9% | [5] -3.3% | [6] 3.85%

COc1ccc(CC(N)c2nn[nH]n2)cc1 (stereo not given)
inactive: [1] 4.1% | [2] -1% | [3] -1.1% | [4] -23.1% | [5] 8.15% | [6] -1.75%

O=C1OC(c2ccccc2)(c2ccccc2)C(=O)OC1(c1ccccc1)c1ccccc1
inactive: [1] 16.7% | [2] -14% | [3] 7.7% | [4] 0.4% | [5] 10.4% | [6] 19.2%

O=C(CCl)Oc1ccccc1
inactive: [1] -47.1% | [2] -33.5% | [3] -27.1% | [4] -10.8% | [5] -59.5% | [6] -28.1%
